The values that follow come from PubChem BioAssay.

For experiment [1], the system named is TRPC4 beta (transient receptor potential cation channel C4), mouse. As to the kind of experiment: activators of mouse TRPC4 channel, confirmation, cell-based, Fluo4 calcium, HEK293 TRPC4beta/mu-opioid, duplicates, 10 µM (AID 2426;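 active = fluorescence ratio normalized to control raised more than 50% in primary screen plus both repeat runs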). As to conditions: Fluo4 calcium fluorescence, at 10 µM; active compounds read high.
For experiment [2], the system named is transient receptor potential cation channel C4 beta (TRPC4), mouse. Nature of the experiment: activators of mouse TRPC4 channel, confirmation, cell-based, second round, Fluo4, HEK293 TRPC4beta/mu-opioid, 1 µM (AID 2461;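 active = primary screen active and over 50% activation in each of two duplicate runs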). As to conditions: Fluo4 calcium fluorescence, at 1 µM; active compounds read high.
The test system of experiment [3] is TRPC4 (transient receptor potential cation channel C4 beta), mouse. As to the kind of experiment: positive allosteric modulators of mouse TRPC4, confirmation, cell-based, second round, Fluo-4, HEK293 TRPC4beta/mu-opioid, 1 µM (AID 2554;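 active = primary screen hit whose fluorescence ratio, in both repeats, exceeds the weak agonist control mean by 3 SD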). To be noted: DAMGO EC20, Fluo-4 calcium flux, at 1 µM; active compounds read high.
The subject of experiment [4] is TRPC4 beta (transient receptor potential cation channel C4), mouse. Nature of the experiment: positive allosteric modulators of mouse TRPC4, confirmation, cell-based, Fluo-4, HEK293 TRPC4beta/mu-opioid (AID 2555;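 active = primary screen hit whose calcium fluorescence ratio, in both repeats, exceeds the weak agonist control mean by 3 SD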). To be noted: DAMGO EC20, Fluo-4 calcium flux, at 10 µM; active compounds read high. For orientation: Calcium flux is commonly read through the fluorescence of an indicator in the cells.

The target of experiment [5] is Short transient receptor potential channel 4 (Mus musculus) (UniProt Q9QUQ5). Nature of the experiment: inhibitors of mouse TRPC4 channel, confirmation, cell-based, Fluo4, HEK293 TRPC4beta/mu-opioid (AID 2636;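 active = calcium signal cut by more than 3 SD below the full-agonist control yet still positive, in both repeats and the earlier primary screen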). To be noted: DAMGO, Fluo4 calcium flux, at 10 µM; active compounds read high.
Short transient receptor potential channel 4 (Mus musculus), sequence (Q9QUQ5 whole entry, looked up): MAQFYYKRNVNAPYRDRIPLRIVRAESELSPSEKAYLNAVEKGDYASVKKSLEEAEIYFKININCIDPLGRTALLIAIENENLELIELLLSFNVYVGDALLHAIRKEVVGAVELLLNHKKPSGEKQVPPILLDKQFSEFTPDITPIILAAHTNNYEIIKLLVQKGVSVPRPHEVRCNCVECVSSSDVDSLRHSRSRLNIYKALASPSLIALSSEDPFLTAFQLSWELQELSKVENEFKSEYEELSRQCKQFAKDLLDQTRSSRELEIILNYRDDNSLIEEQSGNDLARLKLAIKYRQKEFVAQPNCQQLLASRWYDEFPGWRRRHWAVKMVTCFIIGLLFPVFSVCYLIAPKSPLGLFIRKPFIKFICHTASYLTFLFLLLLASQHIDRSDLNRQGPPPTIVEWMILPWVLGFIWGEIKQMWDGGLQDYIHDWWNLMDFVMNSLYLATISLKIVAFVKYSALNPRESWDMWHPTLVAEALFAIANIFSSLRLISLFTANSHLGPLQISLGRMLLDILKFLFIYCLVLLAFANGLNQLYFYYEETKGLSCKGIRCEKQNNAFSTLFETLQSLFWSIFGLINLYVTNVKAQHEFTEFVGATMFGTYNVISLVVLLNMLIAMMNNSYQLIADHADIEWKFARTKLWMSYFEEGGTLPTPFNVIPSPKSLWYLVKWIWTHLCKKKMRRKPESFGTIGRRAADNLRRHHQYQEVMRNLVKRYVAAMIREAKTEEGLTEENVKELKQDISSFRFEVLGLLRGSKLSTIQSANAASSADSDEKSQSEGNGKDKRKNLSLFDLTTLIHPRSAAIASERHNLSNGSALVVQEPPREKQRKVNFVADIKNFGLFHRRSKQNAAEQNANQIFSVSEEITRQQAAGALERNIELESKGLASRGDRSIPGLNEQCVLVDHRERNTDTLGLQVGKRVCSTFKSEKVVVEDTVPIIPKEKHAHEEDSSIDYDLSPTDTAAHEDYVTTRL
Experiment [6] shares this target. As to the kind of experiment: inhibitors of mouse TRPC4 channel, confirmation, cell-based, second round, Fluo4, HEK293 TRPC4beta/mu-opioid, 1 µM (AID 2637;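 active = calcium signal ratio cut to more than 3 SD under the fully stimulated control mean yet still positive, in both repeats and the primary screen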). To be noted: Fluo4 calcium flux, DAMGO, at 1 µM; active compounds read high.
The target is the same in experiment [7]. As to the kind of experiment: mouse TRPC4 channel activators, dose response, cell-based, HEK293 TRPC4/mu-opioid, Fluo-4 calcium (AID 434937;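 active = primary screen activator hit with a dose response curve and TRPC4 channel activation at any tested dose; inactive = no activation, no dose response, or not a primary hit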).
For experiment [8] the target is unchanged. Nature of the experiment: TRPC4 positive allosteric modulators, dose response, cell-based, HEK293 TRPC4/mu-opioid, Fluo-4 calcium, EC20 DAMGO (AID 434941).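 Also: calcium entry triggered by an EC20 dose of DAMGO at the co-expressed mu-opioid receptor.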
For experiment [9] the target is unchanged. As to the kind of experiment: mouse TRPC4 channel inhibitors, dose response, cell-based, HEK293 TRPC4/mu-opioid, Fluo-4 calcium (AID 434942;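 active = primary screen inhibitor hit that blocks the TRPC4 channel at some tested dose, yielding a dose curve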).
In experiment [10] the target is Short transient receptor potential channel 6 (Mus musculus) (UniProt Q61143). As to the kind of experiment: inhibition of mouse TRPC6 channel, confirmation, selectivity assay for TRPC4 inhibitor project, cell-based, HEK293, membrane potential dye, duplicate (AID 434948;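 active = active in primary screen and both duplicates, each dropping signal beyond three positive-control SD with fluorescence still positive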). As to conditions: HEK293 TRPC6, membrane potential dye fluorescence, at 10 µM, stimulated with maximal-effect acetylcholine; active compounds read high.
Short transient receptor potential channel 6 (Mus musculus), sequence (Q61143 whole entry, looked up): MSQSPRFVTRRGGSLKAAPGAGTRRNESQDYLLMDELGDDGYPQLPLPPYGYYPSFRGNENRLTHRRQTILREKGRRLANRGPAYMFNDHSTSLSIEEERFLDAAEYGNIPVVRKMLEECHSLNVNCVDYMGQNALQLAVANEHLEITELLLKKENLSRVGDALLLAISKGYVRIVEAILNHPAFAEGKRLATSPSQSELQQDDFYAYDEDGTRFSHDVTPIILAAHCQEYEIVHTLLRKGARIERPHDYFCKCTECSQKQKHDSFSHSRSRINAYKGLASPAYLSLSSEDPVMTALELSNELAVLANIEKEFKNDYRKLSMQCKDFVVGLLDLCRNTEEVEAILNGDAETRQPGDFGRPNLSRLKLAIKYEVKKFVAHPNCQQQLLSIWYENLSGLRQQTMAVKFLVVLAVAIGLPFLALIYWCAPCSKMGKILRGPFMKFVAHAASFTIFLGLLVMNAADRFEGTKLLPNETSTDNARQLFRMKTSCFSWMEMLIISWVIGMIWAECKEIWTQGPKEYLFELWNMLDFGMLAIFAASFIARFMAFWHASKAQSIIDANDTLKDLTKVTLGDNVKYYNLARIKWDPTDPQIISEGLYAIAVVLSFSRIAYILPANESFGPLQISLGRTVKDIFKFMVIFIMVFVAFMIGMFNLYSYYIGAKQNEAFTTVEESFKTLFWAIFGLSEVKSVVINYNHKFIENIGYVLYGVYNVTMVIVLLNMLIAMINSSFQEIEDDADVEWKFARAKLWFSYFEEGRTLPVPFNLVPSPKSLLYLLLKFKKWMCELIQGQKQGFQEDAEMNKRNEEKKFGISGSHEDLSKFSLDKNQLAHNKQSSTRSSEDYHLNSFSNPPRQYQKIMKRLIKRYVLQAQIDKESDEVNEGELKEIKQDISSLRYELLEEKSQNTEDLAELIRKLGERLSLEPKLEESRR

Experiment [11] shares this target. Nature of the experiment: activation of mouse TRPC6 channel, confirmation, selectivity assay for TRPC4 activator project, cell-based, HEK293, membrane potential dye, duplicate (AID 434950;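 active = membrane potential signal rise above negative control mean plus 3 SD in both duplicates, also active in the earlier TRPC4 screen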). To be noted: HEK293 TRPC6, membrane potential fluorescence, at 10 µM; active compounds read high.
The target is the same in experiment [12]. Nature of the experiment: TRPC6 potentiation by TRPC4 potentiator hits, confirmation, selectivity assay for TRPC4 potentiator project, HEK293 cells, membrane potential dye, duplicate (AID 434952;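 active = compound raising the membrane signal above positive-control mean plus 3 SD in both repeats, and a primary screen hit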). As to conditions: HEK293 TRPC6, membrane potential dye fluorescence, at 10 µM, maximal acetylcholine added after compound; active compounds read high.
The target of experiment [13] is Short transient receptor potential channel 4 (Mus musculus) (UniProt Q9QUQ5). As to the kind of experiment: calcium flux activators in TRPC4/5HT1a cells, counter-screen for TRPC4 activator project, cell-based, second counter screen, HEK293 TRPC4/5HT1a, Fluo-4 (AID 434977;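 active = calcium signal rise above buffer-control mean plus 5 SD in both duplicates, and also a hit in the primary screen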). To be noted: Fluo-4 calcium flux, at 10 µM; active compounds read high.
The nature of experiment [14]: calcium flux inhibitors in TRPC4/5HT1a cells, confirmation, counter-screen for TRPC4 inhibitor project, cell-based, second counter screen, HEK293 TRPC4/5HT1a, Fluo-4 (AID 434978;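 active = primary screen active whose calcium signal fell more than 3 SD beyond the full-serotonin control mean in both duplicate plates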;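 also: serotonin given first at submaximal then at maximal dose after compound preincubation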). To be noted: Fluo-4 calcium flux, at 10 µM, serotonin added to trigger calcium flux; active compounds read high.
Experiment [15] deals with TRPC4 (mouse), co-expressed with 5HT1a in HEK293. Nature of the experiment: calcium flux potentiators in TRPC4/5HT1a cells, confirmation, counter-screen for TRPC4 potentiator project, cell-based, second counter screen, HEK293 TRPC4/5HT1a, Fluo-4 (AID 434979;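 active = signal rise over 3 SD above mean of control wells given weak agonist, in both repeats and first screen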). To be noted: Fluo-4 calcium flux, at 10 µM, serotonin added at its EC20 dose; active compounds read high.
Experiment [16] in a line: calcium flux activation in mu-opioid HEK293 cells, confirmation, counter-screen for TRPC4 activator project, cell-based, HEK293 mu-opioid receptor line (AID 449723;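 active = hit in primary screen, with calcium signal over 5 SD above buffer well mean in both duplicates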;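 also: counter screen cells carry the mu-opioid receptor alone and lack TRPC4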). As to conditions: Fluo-4 calcium fluorescence, at 10 µM; active compounds read high.
Experiment [17] is described as follows: calcium flux enhancement in mu-opioid HEK293 cells, confirmation, counter-screen for TRPC4 allosteric potentiator project, cell-based, HEK293 mu-opioid receptor line (AID 449724;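 active = calcium signal rise more than 3 SD above the low-dose agonist control mean, in both duplicate plates and the primary screen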;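 also: HEK293 cells carrying mu-opioid receptor only with no TRPC4 channel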). To be noted: Fluo-4 calcium flux, at 10 µM, compound added before EC20 DAMGO stimulus; active compounds read high.

The structures appear in SMILES notation. For some of these results: Potency and affinity values are given separately. Active and inactive are the calls of the source.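 The calls were made as follows, unless noted: active = earlier screen potentiator hit that boosts the TRPC4 ion channel at some dose, with a dose response; inactive = no potentiation, no dose response, or not a prior hit.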

With `N#Cc1ccc(OCC(O)CN2CCN(c3ncc(C(F)(F)F)cc3Cl)CC2)cc1` (stereo unspecified), the outcome in experiment [1], in experiment [2], in [4], in experiment [5], in [6] and in [7] was inactive. The outcome in experiment [8], in experiment [9], in experiment [10], in [11], in [12] and in experiment [13] was inactive. Also, the result in experiment [14], in experiment [16] and in experiment [17] was inactive. The potentiation in experiment [3] was 8% (active); in experiment [15] it was 12.6% (active).
On to `O=C(COC(=O)c1ccccn1)Nc1nc(-c2ccccc2)cs1`, for which the outcome in [1], in experiment [2], in experiment [3], in [4], in experiment [5] and in [6] was inactive. Besides, the result in [7], in [8], in experiment [9], in [10], in experiment [11] and in experiment [12] was inactive. Moreover, the outcome in experiment [13], in experiment [14], in experiment [15], in experiment [16] and in experiment [17] was inactive.
For `COc1ccc(OCC(=O)NC2CCCN(Cc3ccc(Cl)cc3)C2)cc1` (stereo unspecified), the result in experiment [1], in experiment [2], in experiment [4], in experiment [5], in experiment [6] and in [7] was inactive. In addition, the outcome in experiment [8], in [9], in [10], in experiment [11], in experiment [12] and in experiment [13] was inactive. Also, the result in [14], in experiment [16] and in experiment [17] was inactive. For the same molecule, the potentiation in experiment [3] was 26% (active); in experiment [15], 15.2% (active).
In the case of `COc1cc(Br)cc(C2C3=C(CCCC3=O)N(c3ccc(F)cc3)C3=C2C(=O)CCC3)c1O`, the outcome in experiment [1], in experiment [2], in experiment [3], in [5], in [6] and in experiment [7] was inactive. Also, the result in experiment [8], in experiment [9], in experiment [10], in [11], in experiment [12] and in experiment [13] was inactive. Moreover, the result in [14], in experiment [16] and in experiment [17] was inactive. For the same molecule, the results for the potentiation in experiment [4] and in experiment [15] were 29% (active) and 31.7% (active), respectively.
As for `O=C(CC1C(=O)NCCN1C(=O)Nc1ccccc1)Nc1cc(Cl)cc(Cl)c1` (stereo unspecified), the outcome in experiment [1], in experiment [2], in [3], in experiment [5], in [6] and in experiment [7] was inactive. Also, the result in [8], in experiment [9], in experiment [10], in [11], in experiment [12] and in [13] was inactive. For the same molecule, the outcome in experiment [14], in experiment [16] and in experiment [17] was inactive. Also, the results for the potentiation in [4] and in [15] were 15% (active) and 21.1% (active), respectively.
Take `COc1cc(CNC2CCCCCCC2)cc(Br)c1OCC#N`: the outcome in [1], in experiment [2], in experiment [3], in [4], in [5] and in experiment [6] was inactive. In addition, the outcome in experiment [7], in experiment [8], in experiment [9], in experiment [10], in [11] and in [12] was inactive. Besides, the outcome in experiment [13], in [14], in [15], in experiment [16] and in experiment [17] was inactive.
For `CC(C)Cn1c(CN2CCN(C)C(CCO)C2)nc2ccccc21` (stereo unspecified), the result in [1], in experiment [2], in experiment [3], in [4], in [5] and in [6] was inactive. The result in [7], in experiment [8], in experiment [9], in [10], in experiment [11] and in experiment [12] was inactive. In addition, the outcome in experiment [13], in [14], in [15], in experiment [16] and in experiment [17] was inactive.
For the molecule `CC(Oc1ccc(Cl)cc1Cl)C(=O)N(C)c1ccccc1` (stereo unspecified), the result in experiment [1], in experiment [2], in experiment [3], in [4], in experiment [5] and in [6] was inactive. The result in experiment [7], in experiment [8], in experiment [9], in experiment [10], in experiment [11] and in experiment [12] was inactive. The result in experiment [13], in [14], in experiment [15], in experiment [16] and in experiment [17] was inactive.
